MPTP block – permeability transition pore inhibition. isolated mouse mitochondria, Ca2+ swelling absorbance, 30 min. inhibition, % at 10 µM. hit rate 1.4% among 360,000. AID 602449;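 active means inhibition of 50% or more, scaled per plate between neutral and stimulator controls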
CRFR2-BP antag – CRF-BP/CRF-R2 complex antagonism | HEK293 CRF-R2/CRF-BP, CRF-induced calcium fluorescence | inhibition, % at 11.8 µM | hit rate 0.59% among 350,000 | AID 588475;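 active means inhibition of the ligand-induced calcium signal above about 50% at the single tested concentration, limit read from the data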
CRFR2-BP ag – agonists of human CRF-binding protein/CRF-R2 receptor complex; HEK293 CRF-R2/CRF-BP, calcium dye fluorescence (FLIPR); percent of saturating CRF peptide response; activation, % at 13.2 µM; hit rate 0.46% among 350,000; AID 588473;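 active means activation of at least 50%, plus an integration ratio under a set limit after plate pattern correction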
NR3A LBD binder – modulates the human NR3A ligand-binding domain; Tm shift relative to glycine control, % at 25 µM; NR3A LBD differential scanning fluorimetry, Tm shift; 0% = protein alone, 100% = glycine-bound protein; hit rate 2.5% among 340,000;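 active means melting temperature shift of at least 10% of the positive control shift, at one fixed dose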
TMEM16A act – mouse TMEM16A channel activation, primary screen | Q8BHY3 | HEK293 TMEM16A/YFP-H148Q/I152L, iodide quench fluorescence; stronger effect = lower value | B-score at 10 µM | hit rate 0.3% among 340,000;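 active means fluorescence-ratio B-score plate-corrected deviation score at least 3 library SD below zero, with starting fluorescence score within 5 deviations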;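 further: channel opened by trigger with iodide after compound preincubation; score built on the fluorescence ratio of max minus min over baseline; more negative score means more quench and so TMEM16A activation or potentiation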
ANO1 block – mouse TMEM16A channel inhibition, primary screen; AID 588511; Q8BHY3; normalized B-score (activity score, 25-100; higher = stronger inhibition) at 10 µM; HEK293 TMEM16A/YFP iodide influx fluorescence, ionomycin; hit rate 1.2% among 310,000;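 active means ratio plate-corrected score three or more library SD toward inhibition, starting fluorescence score within five deviations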;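 further: score derived from kinetic fluorescence span divided by baseline fluorescence per well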
Hits are given with their value; – = inactive; · = no result shown. A selection: hits, their analogues and other compounds. The true share with any hit is near 5.1%.

SMILES | MPTP block | CRFR2-BP antag | CRFR2-BP ag | NR3A LBD binder | TMEM16A act | ANO1 block
COC(=O)c1ccc(CSc2nnc(-c3ccccc3)n2C)o1 | – | – | – | – | – | –
O=C(Nc1ccc(S(=O)(=O)Nc2ncccn2)cc1)c1ccc(N2CCCC2=O)cc1 | – | – | – | – | – | –
COc1ccc(C(=O)/C=C/Nc2ccc([N+](=O)[O-])cc2)cc1 | – | – | – | – | – | –
COc1ccc(NC(=O)c2cccc(OS(=O)(=O)N(C)C)c2)cc1 | – | – | – | 11.7 | – | –
Cc1cc(Nc2ccc(Cl)cc2)nc(-c2ccccc2O)n1 | – | – | – | 35.4 | – | –
Cc1cccc(NC(=O)c2cc3c([nH]c4ccccc43)c(C)n2)c1C | – | – | – | 14 | – | –
CCCCCCCC[n+]1cccc(C(=O)N(CC)CC)c1 | – | – | – | – | – | –
CC(N=C1NS(=O)(=O)c2ccccc21)C(=O)NCc1ccc(F)cc1 (stereo unspecified) | – | – | – | – | – | ·
COc1ccc(NC(=O)c2cccc3c(Br)cccc23)cc1 | – | – | – | – | – | –
O=C1/C(=C\c2ccc(O)cc2)SC(=S)N1Cc1ccccc1 | – | – | – | 34.0 | – | –
COc1ccc(/C=C(\C#N)c2nc3ccc(C)cc3[nH]2)cc1Oc1ccc(C(F)(F)F)cc1[N+](=O)[O-] | – | – | – | 18 | – | –
COc1ccc(NC(=O)c2cc(-c3cc(Cl)ccc3OC)n[nH]2)c(OC)c1 | – | · | · | · | · | ·
COc1ccc(/C=N/Nc2ncnc3c2[nH]c2ccc(C)cc23)c(OC)c1OC | – | – | – | – | – | –
COC(=O)C1CCN(C(=O)COC(=O)c2oc3ccccc3c2C)CC1 | – | – | – | 17 | – | –
CN(C)c1ccc(/C=N/N(CCO)C2=NS(=O)(=O)c3ccccc32)cc1 | – | – | 139.8 | – | – | –
CC1(C(=O)Nc2ccc3c(c2)OCO3)CCN1C(=O)CCc1cccs1 (stereo unspecified) | – | · | · | · | · | ·
CC1C2(C)OC(=N)C(C#N)(C(C)O2)C1(C#N)C#N (stereo unspecified) | – | – | – | – | -6.3 | –
CC(=O)Nc1ccc(S(=O)(=O)N2CCOCC2)cc1 | – | – | – | – | – | –
O=[N+]([O-])c1ccc(N/N=C\c2cccnc2)nc1 | – | – | – | – | – | –
CCOC(=O)[C@@H]1[C@H]2COc3cc(OC)ccc3[C@H]2N2C(=O)N(c3ccc(C)cc3)C(=O)[C@]12C | – | – | – | – | – | ·
CCOC(=O)/C(=N\Nc1ccccc1)c1csc(Nc2ccc(C)cc2)n1 | – | – | – | 24.7 | – | –
COc1ccc(C2CCc3cc(OC)c(OC)cc3C2NC=O)cc1OC (stereo unspecified) | – | – | – | · | · | ·
CCOC(=O)[C@@H]1[C@H]2COc3ccccc3[C@H]2N2C(=O)N(c3cccc(Cl)c3)C(=O)[C@]12C | – | – | – | 16.8 | – | ·
CC(C)COc1ccc(CSCCNC(=S)Nc2ccccc2)cc1 | – | – | – | – | – | 100
CC(C)c1ccc(-c2cc(C(=O)N3CCOCC3)c3cc(Br)ccc3n2)cc1 | – | – | – | 18.6 | – | –
SMILES | MPTP block | CRFR2-BP antag | CRFR2-BP ag | NR3A LBD binder | TMEM16A act | ANO1 block
Cc1ccc(NC(=O)CN(C)C(=O)COC(=O)CNS(=O)(=O)c2ccc(Br)cc2Cl)cc1 | – | – | – | – | -8.12 | –
O=C(CN1CCCC1)NC12CC3CC(CC(C3)C1)C2 | – | – | – | 10.2 | – | –
CCc1ccc(-c2cc(C)no2)cc1S(=O)(=O)Nc1ccc(Cl)cn1 | – | 57 | – | – | – | –
O=S(=O)(Nc1ccccc1N1CCOCC1)c1c(F)cc(F)cc1Br | – | – | – | – | – | ·
O=Cc1c(Sc2ccccc2)nc2ccccn2c1=O | – | – | – | – | – | –
CCOc1nc(C)ccc1-c1noc(-c2ccccn2)n1 | – | 111 | – | – | – | –
Cc1cc(/C=C2\SC(=S)NC2=O)cc(C)c1O | – | – | – | – | – | –
CSCCC(NC(=O)c1ccccc1)C(=O)Nc1ccc(C)cc1 (stereo unspecified) | – | – | – | – | – | –
c1nc2n(n1)C1=C(CCCC1)C1(CCCCC1)N2 | – | – | – | – | -4.83 | –
Oc1ccc(N2CCN(c3ncnc4sc(-c5ccccc5)cc34)CC2)cc1 | – | – | – | – | – | ·
Cc1cc2nc(CS)[nH]c2cc1C | – | – | – | – | – | –
CSCCC(C(=O)NC(C)(C)C)n1c(-c2ccc3c(c2)OCO3)nc2ccccc21 (stereo unspecified) | – | · | · | · | · | ·
O=C(Nc1ccon1)Nc1cc(Cl)ccc1Cl | – | – | – | – | – | –
CC(=O)Nc1ccc(C(=O)OCC(=O)NCc2cccs2)cc1 | – | – | – | – | – | ·
CC(=O)Nc1nc(-c2ccc3c(c2)CCN3S(C)(=O)=O)cs1 | – | – | – | – | – | –
CCc1nc2c(c(=O)[nH]1)C1(CCCC1)Cc1ccccc1-2 | – | – | – | · | – | –
COc1ccc(OC)c(NC(=O)COC(=O)CCc2nc3ccccc3c(=O)[nH]2)c1 | – | – | – | – | – | ·
Cc1cccc(NC2=Nc3ccccc3N3C2=Nc2c(c(C)nn2-c2ccccc2)C3c2ccc(O)c(O)c2)c1 (stereo unspecified) | – | – | – | 21.8 | – | –
Nc1n[nH]c(=S)n1/N=C1/C(=O)Nc2ccccc21 | – | – | – | 26.3 | – | ·
Cc1ccccc1NC(=O)Cc1nc(COC(=O)c2cc([N+](=O)[O-])ccc2N)cs1 | – | – | – | – | – | –
CCOC(=O)c1c(NC(=O)C2CC2)sc(C)c1CC | – | – | – | 11.5 | – | –
Cc1nc(N)ncc1CCC1OCCO1 | – | – | – | · | · | ·
COc1cc(NC(=O)Cn2cnc(S(=O)(=O)N3CCOCC3)c2)cc(OC)c1OC | – | – | – | – | – | –
COc1cc(C(=O)N2CCN(Cc3ccc4c(c3)OCO4)CC2)cc(OC)c1OC | – | – | – | – | – | –
